HT1080-NT tox = qHTS for induction of synthetic lethality in tumor cells producing 2HG: qHTS for the HT-1080-NT fibrosarcoma cell line. HT-1080-NT fibrosarcoma viability, CellTiter-Glo ATP luminescence, 48 h. Potency, µM (highest dose often 46.1 µM), without a hit: at the top dose activity, negative = less viability, most hits filed as cytotoxic. hit rate 1.6% among 360,000;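 further: NT is the 2HG producing partner of a matched IDH1 knockdown line; 0% = DMSO-treated cells and -100% = media-only wells without cells; nearly all actives have a fitted effect of over 55% in size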
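A 48-hour cytotoxicity screen used HT-1080-NT cells plated 2 hours before compound delivery. ATP-based CellTiter-Glo luminescence measured viability, normalized to DMSO and no-cell controls.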
S2 tox = Viability Counterscreen for Primary qHTS for Inhibitors of ATXN expression | Potency, µM (doses to about 56.7 µM), hits mostly cytotoxic | AID 651635, 2014 | S2 cells (HEK-293 line with an ATXN2-luciferase reporter) viability, CellTiter-Fluor protease fluorescence, 24 h | hit rate 0.49% among 400,000; further: nearly all actives have a fitted effect of over 40% in size
KB-3-1 tox = qHTS assay for MDR1-selective chemotherapeutics: Primary screen using the parental adenocarcinoma cell KB-3-1. KB-3-1 viability, CellTiter-Glo ATP luminescence, 72 h. Potency, µM (series often up to 46.1 µM), hits mostly cytotoxic. hit rate 1.4% among 400,000; further: on the % scale 0 is the no-effect control and ±100 the full control effect; nearly all actives have a fitted effect of over 60% in size
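KB-3-1 cells, DMEM (no phenol red) + 10% FBS; compound by pin transfer, 72 h, 37 °C. Readout: CellTiter-Glo luminescence after 10 min. Data normalized, curve-fitted.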
KB-V1 MDR tox = qHTS assay for MDR1-selective chemotherapeutics: Primary screen using the drug-selected MDR subline cells KB-V1 | AID 1347076, 2019 | Potency, µM (series often up to 46.1 µM), actives largely listed as cytotoxic | hit rate 3.4% among 400,000 | KB-V1 MDR cells viability, CellTiter-Glo, 72 h; further: on the % scale 0 is the no-effect control and ±100 the full control effect; nearly all actives have a fitted effect of over 60% in size
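Potencies derive from concentration-effect curves fitted to normalized luminescence (CellTiter-Glo) of KB-V1 cells treated for 72 h at 37 degrees C in phenol-red-free DMEM containing 10% FBS.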
ATXN2 expr inh = Primary qHTS for Inhibitors of ATXN expression | AID 1745845, 2022 | hit rate 0.72% among 360,000 | Potency, µM (doses to about 57 µM), inactives show top-dose activity change, negative = inhibition, most hits filed as inhibitors | HEK-293 ATXN2-luciferase reporter, luminescence, 24 h; further: on the % scale 0 is the no-effect control and ±100 the full control effect; nearly all actives have a fitted effect of over 55% in size
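ATXN2-luciferase reporter cells (luciferase flanked by upstream and downstream ATXN2 gene portions) were treated 24 h at 37 °C with compounds at up to 57 uM. SteadyGlo luminescence gave expression; GF-AFC fluorescence gave viability.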
HT1080 IDH1KD tx = qHTS for induction of synthetic lethality in tumor cells producing 2HG: qHTS for the HT-1080-IDH1KD cell line. HT-1080 IDH1 knockdown viability, ATP luminescence, 48 h. Potency, µM (doses to about 46.1 µM), for the others: top-dose activity, negative = toxicity, hits mostly cytotoxic. hit rate 2% among 360,000. AID 686971, 2013;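 further: 0% = DMSO wells and -100% = cell-free medium wells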
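% activity derives from luminescence (CellTiter-Glo), normalised to DMSO and no-cell wells. HT-1080-IDH1KD cells, 750/well, had 48 h compound exposure at 37 °C.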
Numbers without * were called inactive; i = inactive; ? = inconclusive; · = no result shown; ! = not active in a repeat; [ ] = dose if it differs, or a comment. In the library only some 6.2% were active in any assay of this set; here they are far more common. The call rests on the fitted dose curve; in most records, active means well fitted curve in the direction sought with a large enough effect; inconclusive means small, poorly fitted or top-dose-only effect, or another doubt; inactive means no such curve, though single readings can be large; an effect the other way counts as inactive or inconclusive. Potency means the concentration at half of the fitted maximal effect.

SMILES	HT1080-NT tox	S2 tox	KB-3-1 tox	KB-V1 MDR tox	ATXN2 expr inh	HT1080 IDH1KD tx
C=C(C(=O)O)c1ccc2ccccc2c1	·	·	i	i	·	·
Cc1cc(C)c(S(=O)(=O)N2CCN(C(=O)c3c(C)nn(-c4ccccc4)c3Cl)CC2)c(C)c1	-5.1%	i	?	5.17µM*	-11.8%	-0.8%
CCCCn1nnnc1C(c1ccccc1)N1CCCN(Cc2ccc(F)cc2)CC1 (stereo unspecified)	?	?	?	8.2µM*	-14.4%	-23.4%
COc1ccc(Oc2ncnc3c2oc2ccccc23)cc1	·	i	i	i	35.9%	·
COc1ccc(CC(=O)NC2CCCc3ccccc32)cc1 (stereo unspecified)	12.7%	·	i	?	-15.0%	6.6%
Cc1cccc(NS(=O)(=O)c2ccc(-c3cnc(C4CC4)o3)cc2)c1C	?	?	0.184µM*	?	·	?
CCOC(=O)c1c(C)[nH]c(C)c1S(=O)(=O)N1CCC(C(=O)Nc2ccc(C)c(N(C)C)c2)CC1	·	i	i	i	-0.5%	·
COc1ccc(-c2sc(NC(C)=O)nc2-c2ccccc2)cc1	-6.6%	i	?	18.4µM*	-1.0%	-15.2%
Cc1ccc(-c2n[nH]c3c2C(c2ccc(C(C)(C)C)cc2)NC3=O)cc1 (stereo unspecified)	·	i	i	i	10.3%	·
Cc1ccc(N(CCC#N)C(=O)CCl)cc1C	9.2µM*	·	?	?	?	13µM*
O=C(COC(=O)CCC(=O)c1ccc(F)cc1)Nc1cccc(S(=O)(=O)N2CCOCC2)c1	-0.2%	i	i	i	-8.6%	-0.7%
COc1cccc(-c2nc(N3CCC(C)CC3)c3ccccc3n2)c1O	?	i	i	16.4µM*	-18.5%	?
Cn1cc(/C=N/n2cnc3scc(-c4ccc(Cl)cc4)c3c2=O)c2ccccc21	?	?	?	?	-16.7%	0.461µM*
CC(C)(C)C(=O)NC(=S)NNC(=O)c1ccc(Cl)cc1Cl	9.2µM*	i	?	?	-22.0%	18.4µM*
COc1ccc(C(=O)c2[nH]c(N)c(C(=O)NCCc3c[nH]c4ccccc34)c2-c2ccc(OC)c(OC)c2)cc1	?	?	?	i	6.7%	?
CCC(=O)NC(c1ccc(Cl)cc1Cl)c1ccc2cccnc2c1O (stereo unspecified)	14.6µM*	i	?	i	5.62µM*	?
Cc1ccccc1NC(=O)c1cccc(N2C(=O)C3C4CCC(C4)C3C2=O)c1 (stereo unspecified)	?	i	i	23.1µM*	2.4%	-6.4%
c1ccc2[nH]c(-c3ccc4c(c3)OCO4)nc2c1	25.9µM*	?	?	13µM*	19.7%	25.9µM*
CC(C)CN1C(=O)c2ccc(NC(=O)c3cccs3)cc2C1=O	2.8%	i	i	13µM*	23.9%	?
O=C(CN1CCN(CC(=O)Nc2ccc3c(c2)OC2(CCCCC2)O3)CC1)Nc1cccc(F)c1	-5.1%	?	i	5.8µM*	1.2%	-21.8%
Cc1cccc(N2CCN(C(=O)COc3ccc4ccc(=O)oc4c3)CC2)c1C	-21.7%	?	i	i	·	2.8%
COc1ccccc1C(=O)C1CCCN(C(=O)c2ccc(Cl)cc2)C1 (stereo unspecified)	-0.2%	i	i	?	·	0.0%
Cc1cc(Oc2ccc3ccccc3c2)nc(SCC(=O)c2ccccc2)n1	2.7%	i	18.4µM*	16.4µM*	-33.5%	-17.9%
Cc1cc(NC(=O)c2cccnc2)cc(-c2nc3cc(Cl)ccc3o2)c1O	·	i	i	i	-0.8%	·
COc1ccc(CCNC(=O)CCCn2c(=O)c3ccccc3n(CC(=O)Nc3c(C)cc(C)cc3C)c2=O)cc1OC	·	?	i	?	-4.8%	·
SMILES	HT1080-NT tox	S2 tox	KB-3-1 tox	KB-V1 MDR tox	ATXN2 expr inh	HT1080 IDH1KD tx
O=C1CN(C(=O)COc2ccc(Cl)cc2)C(c2ccc(F)cc2)c2cc(Cl)ccc2N1 (stereo unspecified)	·	?	i	i	?	·
CCOC(=O)Nc1ccc2nc(N3CCCCCC3)sc2c1	?	i	i	?	·	8.2µM*
COc1ccccc1CNc1nc(Nc2ccccc2-n2cccn2)c2sccc2n1	?	15.8µM*	i	?	0.0%	?
C[C@]12c3[nH]c4ccc(Cl)cc4c3CCN1C(=O)[C@@H](CC(=O)NCC13CC4CC(CC(C4)C1)C3)C[C@@H]2C(=O)N1CCOCC1	23.1µM*	?	?	?	?	?
COc1cc(NC(=O)Cn2cnc3c2c(=O)n(C)c(=O)n3C)c(OC)cc1Cl	·	i	i	i	-2.5%	·
CCc1ccc2nc(N(CCCN(C)C)C(=O)c3ccc(S(=O)(=O)N4CCCC4)cc3)sc2c1	-29.2%	?	i	i	-25.5%	-28.3%
CC(NC(=O)c1ccc([N+](=O)[O-])o1)C12CC3CC(CC(C3)C1)C2 (stereo unspecified)	18.4µM*	i	?	?	-26.4%	?
O=C(COc1ccc(F)cc1Br)NCC1(N2CCOCC2)CCCCC1	0.4%	i	i	i	-21.5%	-9.1%
Cc1ccc(C2=NS(=O)(=O)N(C)C(C(=O)N3CCCCC3)=C2)cc1	-1.9%	i	i	?	0.1%	1.6%
CCOC(=O)c1c(NC(=O)CSc2cn(CCNC(=O)c3ccc(OC)cc3)c3ccccc23)sc2c1CCC2	·	i	i	i	0.5%	·
O=[N+]([O-])c1ccc(NC(=S)NCCc2ccc(Cl)cc2)cc1	?	?	?	16.4µM*	?	?
COc1ccc(C(=O)C[n+]2ccc3c(c2)nc(-c2ccccc2)n3C)cc1	?	i	?	i	6.9%	?
Cc1cccc(C(=O)N(c2ccccn2)C(C)c2ccco2)c1 (stereo unspecified)	10.2%	i	i	i	-19.2%	3.9%
C=C(C)COc1ccc(-c2ncncc2-c2ccc(Br)cc2)c(O)c1	?	·	i	i	-12.6%	-27.9%
COc1ccc(-c2cnc(C)o2)cc1S(=O)(=O)Nc1ccc(C)c(N(C)C)c1	·	i	i	i	4.7%	·
COc1cccc(NC(=O)c2oc3ccccc3c2NC(=O)c2ccc(C(F)(F)F)cc2)c1	·	i	i	i	-3.3%	·
C=CCOC(=O)/C(=C/c1cccc2ccccc12)NC(=O)c1ccccc1	5.7%	i	i	8.2µM*	39.2%	-1.1%

Screens as filed in PubChem BioAssay.
